Results filed as inconclusive are left out. Activity calls are given as the source filed them. How the source made its calls, unless noted: active means hit-call score of the fitted dose curve at least 0.9, where 1 is the maximum; inactive means score below 0.9.

A short description of assay [1]: APR_HepG2_CellCycleArrest_1hr: Apredica 1-hour HepG2 Assay for Cell Cycle Arrest (AID 2282666). The following applies: high-content imaging, actives raise or lower the signal. Summed up:
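HepG2 cells exposed for 1 h to 0.39–200 uM compound (0.5% DMSO). Fixed, Hoechst-stained nuclei imaged by ArrayScan; DNA content quantified by Cell Cycle analysis; bidirectional fit against DMSO.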

Assay [2] is described as follows: ACEA_ER_80hr: ACEA Biosciences xCELLigence Real-Time Cell Analysis on Estrogen Receptor Agonism for Proliferation (AID 2282667; active means hit-call score of the fitted dose curve at least 0.9, where 1 is the maximum). Particulars: T47D proliferation, impedance (xCELLigence), 80 h. The gist of the method:
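Impedance readout (RT-CES) of T47D proliferation at 80 h post-dose; gain of signal vs DMSO baseline. Compounds: 8 conc, 1:4 serial, top 100 uM final, ≤0.5% DMSO; biological duplicate.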

Assay [3] is described as follows: APR_HepG2_MicrotubuleCSK_1hr: Apredica 1-hour HepG2 Assay for Microtubule CSK Stabilty (AID 2282669). The following applies: HepG2 microtubule cytoskeleton imaging, actives raise or lower the signal. Summed up: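 HepG2 cells exposed 1 h to 0.39–200 uM compound (0.5% DMSO, duplicates), then formaldehyde-fixed, permeabilized and immunostained for alpha-tubulin with Hoechst nuclei. Imaged by ArrayScan high-content analysis; bidirectional fit versus DMSO.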

A short description of assay [4]: APR_HepG2_p53Act_1hr: Apredica 1-hour HepG2 Assay for p53 Activation (AID 2282671). The following applies: high-content imaging, actives raise or lower the signal. Summed up: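 HepG2 cells treated 1 h with compound at 0.39–200 uM (10 concentrations, duplicate) in 0.5% DMSO. Formaldehyde-fixed, permeabilised cells immunostained for p53 with Hoechst 33342; high-content imaging, bidirectional fit versus DMSO.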

Assay [5] can be described thus: APR_HepG2_MitoticArrest_1hr: Apredica 1-hour HepG2 Assay for Mitotic Arrest (AID 2282672). Particulars: high-content imaging, actives raise or lower the signal. The gist of the method: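 HepG2 cells exposed 1 hr to compounds at 0.39–200 uM (0.5% v/v DMSO final), then fixed in 3.7% formaldehyde and immunostained for phospho-histone H3 with Hoechst 33342. Mitotic arrest scored by automated fluorescence imaging, fitted bidirectionally versus DMSO.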

Assay [6] can be described thus: APR_HepG2_P-H2AX_1hr: Apredica 1-hour HepG2 Assay for H2AX Phosphorylation (AID 2282673). The following applies: high-content imaging, actives raise or lower the signal. Summed up: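 HepG2 dosed 1 hr at 0.39-200 uM (0.5% DMSO final), duplicate. Fixed in 3.7% formaldehyde, Triton permeabilized, immunostained for phospho-histone H2A.x (1:200) with Hoechst 33342; ArrayScan 20x imaging, bidirectional fit vs DMSO.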

The nature of assay [7]: APR_HepG2_MitoMass_1hr: Apredica 1-hour HepG2 Assay for Mitochondrial Mass (AID 2282674). The following applies: high-content imaging, actives raise or lower the signal. The gist of the method: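 HepG2 cells dosed 1 hr with 0.39-200 uM compound (0.5% DMSO), duplicate wells. Mitochondria stained with 250 nM MitoTracker Red CMXRos for 30 min before formaldehyde fixation, imaged at 20x by ArrayScan; bidirectional fit versus DMSO.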

Assay [8] in a line: APR_HepG2_CellCycleArrest_24hr: Apredica 24-hour HepG2 Assay for Cell Cycle Arrest (AID 2282905).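 Further: cell cycle arrest scored as ratio of 2N to 4N nuclear DNA content.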 The following applies: imaging, actives raise or lower the signal. The gist of the method:
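Compounds at 0.39–200 uM (0.5% DMSO) for 24 h, then fixed and Hoechst 33342 stained. Cell-cycle analysis of nuclear DNA content by high-content imaging, fitted bidirectionally versus DMSO.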

The nature of assay [9]: APR_HepG2_NuclearSize_24hr: Apredica 24-hour HepG2 Assay for Nuclear Size (AID 2282907). Particulars: high-content imaging, actives raise or lower the signal. Summed up: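 HepG2 cells exposed 24 h to compounds at 0.39–200 uM (0.5% DMSO), fixed, Hoechst 33342 stained and imaged at 20x; nuclear diameter measured by automated image analysis, fitted bidirectionally against DMSO controls.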

Assay [10] is described as follows: APR_HepG2_CellLoss_24hr: Apredica 24-hour HepG2 Assay for Cell Loss (AID 2282908). The following applies: high-content imaging. Summed up: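 HepG2 cells exposed 24 hr to 0.39–200 uM compound in duplicate at 0.5% v/v final DMSO. Cells fixed in 3.7% formaldehyde and Hoechst 33342-stained. Cell number came from nuclear imaging at 20x. Bidirectional fit versus DMSO.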

A short description of assay [11]: APR_HepG2_MicrotubuleCSK_24hr: Apredica 24-hour HepG2 Assay for Microtubule CSK Stabilty (AID 2282909). The following applies: HepG2 microtubule cytoskeleton imaging, actives raise or lower the signal. The gist of the method: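 HepG2 cells were treated 24 hr with compound at 0.39–200 uM in duplicate (0.5% DMSO final), then fixed and permeabilized. Alpha-tubulin immunofluorescence was imaged by high-content microscopy, with bidirectional fitting against DMSO and taxol as positive control.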

The nature of assay [12]: APR_HepG2_MitoticArrest_24hr: Apredica 24-hour HepG2 Assay for Mitotic Arrest (AID 2282910). The following applies: high-content imaging, actives raise or lower the signal. The gist of the method:
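HepG2 cells, 24 h exposure at 0.39-200 uM (10 concentrations, duplicate, 0.5% DMSO). Fixed, stained for phospho-histone H3 with Hoechst; imaged by high-content microscopy, bidirectional fit versus DMSO.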

The nature of assay [13]: APR_HepG2_MitoMembPot_24hr: Apredica 24-hour HepG2 Assay for Mitochondrial Membrane Potential (AID 2282911). The following applies: imaging, actives raise or lower the signal. Summed up:
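HepG2, 24 hr dosing, 10 concentrations 0.39–200 uM, 0.5% DMSO final. Live-cell MitoTracker Red CMXRos 250 nM 30 min, then 3.7% formaldehyde fix. HCS fluorescence imaging, 20x; bidirectional fit vs DMSO baseline.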

Assay [14] can be described thus: APR_HepG2_MitoMass_24hr: Apredica 24-hour HepG2 Assay for Mitochondrial Mass (AID 2282912). Particulars: high-content imaging, actives raise or lower the signal. The gist of the method: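 HepG2 cells exposed 24 hr to 0.39–200 uM compound, 0.5% v/v DMSO, in duplicate. Stained before fixation with 250 nM MitoTracker Red CMXRos for 30 min, then imaged at 20x with Hoechst nuclei. Fitted in both directions against DMSO.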

Assay [15] can be described thus: APR_HepG2_p53Act_24hr: Apredica 24-hour HepG2 Assay for p53 Activation (AID 2282913).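 Further: p53 protein immunofluorescence averaged per cell in HepG2 with Hoechst nuclei.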 Particulars: high-content imaging, actives raise or lower the signal. The gist of the method: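 Read-out: Cy5 immunofluorescence for p53 in fixed, permeabilized HepG2, imaged by HCS with Hoechst-defined nuclei. Dosing was 24 hr at 0.39–200 uM in 0.5% DMSO. Curves were fitted bidirectionally relative to DMSO.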

Assay [16] is described as follows: APR_HepG2_CellCycleArrest_72hr: Apredica 72-hour HepG2 Assay for Cell Cycle Arrest (AID 2282914). Particulars: high-content imaging, actives raise or lower the signal. The gist of the method: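 HepG2, 72 hr exposure, 10-point 0.39–200 uM, duplicate, 0.5% DMSO final. Fix 3.7% formaldehyde 30 min RT, Triton X-100 0.5%, Hoechst 33342 2 ug/mL. ArrayScan 20x, six fields/well; DNA content per nucleus; bidirectional fit vs DMSO.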

Assay [17] in a line: APR_HepG2_MitoMembPot_1hr: Apredica 1-hour HepG2 Assay for Mitochondrial Membrane Potential (AID 2282675). Particulars: imaging, actives raise or lower the signal. Summed up: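 HepG2 cells dosed 1 hour with 0.39–200 uM compound in duplicate, 0.5% DMSO final. MitoTracker Red CMXRos (250 nM, 30 min) loaded before formaldehyde fixation; fluorescence quantified by high-content imaging, bidirectional fitting versus DMSO.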

The nature of assay [18]: APR_HepG2_NuclearSize_1hr: Apredica 1-hour HepG2 Assay for Nuclear Size (AID 2282670). Particulars: high-content imaging, actives raise or lower the signal. The gist of the method: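 HepG2 cells dosed 1 hr with 0.39–200 uM compound (0.5% DMSO), formaldehyde-fixed, Hoechst 33342-stained and imaged at 20x; nuclear diameter from nuclear stain, fitted bidirectionally against DMSO.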

Assay [19] is described as follows: APR_HepG2_StressKinase_1hr: Apredica 1-hour HepG2 Assay for Stress Kinase (AID 2282906). The following applies: HepG2 stress kinase (phospho-c-Jun) imaging, actives raise or lower the signal. The gist of the method: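 HepG2 cells dosed 0.39-200 uM (0.5% DMSO) for 1 h, then formaldehyde-fixed. Stress kinase read by phospho-c-Jun immunofluorescence using high-content imaging; bidirectional fit vs DMSO.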

As to `C=C(C)CN(CC)c1c([N+](=O)[O-])cc(C(F)(F)F)cc1[N+](=O)[O-]`, the outcome in assay [1], in assay [2], in [3], in [4], in assay [5] and in assay [6] was inactive. The compound was classed as inactive in assay [7], in assay [8], in [9], in assay [10], in [11] and in assay [12]. Further, the outcome in assay [13], in assay [14] and in assay [15] was inactive.
Consider `COP(=O)(OC)O/C(C)=C/C(=O)N(C)C`, for which the compound was called inactive in [1], in [2], in assay [3], in [4], in [5] and in assay [6]. Moreover, the outcome in assay [8], in assay [9], in assay [10], in [11], in [12] and in assay [13] was inactive. Further, the compound was called inactive in assay [14], in assay [15] and in [16].
`CC(C)Oc1cccc(NC(=O)c2ccccc2C(F)(F)F)c1`: the compound was classed as inactive in assay [1], in [2], in assay [3], in assay [4], in assay [5] and in [6]. Also, the result in [17], in [8], in assay [9], in assay [10], in assay [11] and in assay [12] was inactive. Besides, the compound was classed as inactive in assay [13] and in assay [15].
With `Nc1cnn(-c2ccccc2)c(=O)c1Cl`, the call in [1], in assay [2], in [3], in assay [4], in [5] and in [6] was inactive. The compound was classed as inactive in [8], in [9], in assay [10], in assay [11], in assay [12] and in [13]. The compound was called inactive in assay [15].
Broadly, the AC50 is the concentration at which the activity in the assay is half-maximal. In the case of `CCCN(CC)CC1COC2(CCC(C(C)(C)C)CC2)O1` (stereo unspecified), the result in assay [1], in [2], in assay [3], in assay [18], in assay [4] and in assay [5] was inactive. Further, the compound was called inactive in [6], in [17], in [8], in assay [19], in assay [9] and in [10]. The compound was classed as inactive in [12], in assay [13], in assay [15] and in assay [16]. Further, in assay [11], the AC50 is 100 µM (active).
As for `CC1(C)CON(Cc2ccccc2Cl)C1=O`, the compound was classed as inactive in assay [1], in assay [2], in assay [3], in assay [18], in assay [4] and in assay [5]. The compound was classed as inactive in assay [6], in [17], in [8], in assay [19], in assay [9] and in assay [10]. Also, the outcome in [11], in [12], in assay [13], in assay [15] and in assay [16] was inactive.
In the case of `COc1cc(OC)nc(NC(=O)NS(=O)(=O)c2ncccc2OCC(F)(F)F)n1`, the call in [1], in assay [2], in assay [3], in [4], in assay [5] and in [6] was inactive. Moreover, the call in assay [17], in assay [8], in [9], in assay [10], in [11] and in assay [12] was inactive. Moreover, the compound was classed as inactive in assay [13], in assay [15] and in assay [16].

For the origin of these results see PubChem BioAssay (EPA / NIEHS).
